# High-throughput results (PubChem)
# An excerpt weighted towards active compounds, which were near 2% of everything screened.
# Neddylation inh: cullin neddylation inhibition; TR-FRET cullin neddylation, biochemical; P61081+Q13564; inhibition, % at 25 µM; 360,000 compounds, 0.58% hits; in the data active = inhibition above about 36%
# GC-A act: GC-A (human) enzyme activation | P16066 | HEK293 GC-A cells, cGMP TR-FRET, EC30 ANP; 0% at EC30 ANP, 100% saturating ANP | activation, % at 10 µM | 370,000 compounds, 0.14% hits | AID 1671463; in the data active = activation above about 40%
# PfGluPho inh: PfG6PD (Plasmodium falciparum) enzyme inhibition | PfGluPho enzyme, NADPH resazurin-diaphorase fluorescence | inhibition, % at 20 µM | 350,000 compounds, 0.78% hits | AID 504690;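 active = inhibition reaching at least a set limit at 20 µM in the primary screen, cut at about 59% in these data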;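 also: 0% = DMSO wells with substrate and 100% = DMSO wells lacking glucose-6-phosphate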
# APOBEC3A inh: human APOBEC3A DNA deaminase inhibition; P31941; recombinant A3A, FAM/TAMRA ssDNA deamination fluorescence; inhibition, % at 20 µM; 330,000 compounds, 0.41% hits; AID 493011;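 active = at least 40% inhibition at 20 µM here, with at most 30% in a related deaminase screen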;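 also: plate controls were A3A with DMSO for no effect and wells lacking A3A enzyme for full effect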
# Target sequence (P31941 whole entry, looked up): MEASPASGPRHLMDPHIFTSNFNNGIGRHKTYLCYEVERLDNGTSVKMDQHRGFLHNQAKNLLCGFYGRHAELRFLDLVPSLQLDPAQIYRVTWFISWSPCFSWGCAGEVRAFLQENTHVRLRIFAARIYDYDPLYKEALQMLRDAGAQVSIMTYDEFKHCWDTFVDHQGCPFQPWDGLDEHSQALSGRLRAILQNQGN
# APOBEC3G inh: APOBEC3G (human) deaminase inhibition; AID 493012; recombinant A3G, ssDNA deamination FAM/TAMRA fluorescence; inhibition, % at 20 µM; 330,000 compounds, 0.28% hits; Q9HC16;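 active = inhibition of at least 40% at 20 µM, with no more than 30% in the related APOBEC3A deaminase screen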;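 also: plate controls were DMSO wells with A3G for no effect and wells lacking A3G enzyme for full effect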
# Target sequence (Q9HC16 whole entry, looked up): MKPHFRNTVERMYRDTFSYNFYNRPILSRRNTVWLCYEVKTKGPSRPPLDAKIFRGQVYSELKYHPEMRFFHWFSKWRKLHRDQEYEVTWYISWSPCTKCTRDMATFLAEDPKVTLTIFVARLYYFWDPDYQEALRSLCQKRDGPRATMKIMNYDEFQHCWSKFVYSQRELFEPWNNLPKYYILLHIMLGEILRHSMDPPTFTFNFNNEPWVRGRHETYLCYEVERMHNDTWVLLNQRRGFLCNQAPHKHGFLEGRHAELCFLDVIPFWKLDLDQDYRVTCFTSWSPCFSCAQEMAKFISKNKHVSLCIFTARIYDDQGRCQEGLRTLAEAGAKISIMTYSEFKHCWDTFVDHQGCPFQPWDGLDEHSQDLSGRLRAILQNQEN
# NPR2 activator: GC-B (human) receptor activation | HEK293-GC-B cells, CNP EC30, cGMP TR-FRET; 0% at EC30 CNP, 100% saturating CNP | activation, % at 10 µM | 370,000 compounds, 0.11% hits;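 active = activation at 10 µM reaching about 35% in either raw or pattern-adjusted values, limit read from the data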
# APOBEC3A confirm: APOBEC3A (human) deaminase inhibition, confirmed | shares compounds with APOBEC3A inh | recombinant A3A, ssDNA deaminase UDG fluorescence assay | inhibition, % at 20 µM | 1,400 compounds, 63% hits | AID 493151;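 active = inhibition reaching a set limit, 80% of the first screen's cutoff, at 20 µM in any replicate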;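 also: plate controls were DMSO wells with A3A for no effect and wells lacking A3A enzyme for full effect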
# UDG A3A counter: counter-screen for APOBEC3A inhibitors: UDG | shares compounds with APOBEC3A inh | UDG counterscreen, FAM/TAMRA uracil oligo fluorescence | inhibition, % at 20 µM | 1,000 tested, under 10 active; call rule not given here
# * = called active by the depositor; nt = no result shown.
SMILES,Neddylation inh,GC-A act,PfGluPho inh,APOBEC3A inh,APOBEC3G inh,NPR2 activator,APOBEC3A confirm,UDG A3A counter
CC(=O)OCCn1c(C)[n+](CCOC(C)=O)c2cc(Cl)c(Cl)cc21,-9,5,-4,82*,14,-1,81*,-1
CC(=O)OC(COC1C[C@@H]2CC[C@@]1(C)C2(C)C)C[N+]1(C)CCCCC1 (some centres not stated),10,5,-3,48*,15,0,70*,-3
COc1ccccc1-c1noc(CCC(=O)NC2CCCC2)n1,-4,4,5,45*,-10,-2,1,0
CCOc1ccc(CN2C(=O)c3ccccc3C2=O)cc1C(=O)NC1CC(C)(C)NC(C)(C)C1,-39,1,3,45*,9,4,64*,-3
O=C(CSc1nnc(COc2ccccc2Cl)o1)NC(=O)NCc1ccco1,1,4,24,59*,23,-1,22*,-1
O=C1C=C(O)c2c(O)cc(O)c(O)c2C1=O,-21,-12,4,83*,8,-9,76*,nt
COc1ccc([C@H]2OC(=O)C[C@H]2C(=O)N2CCN(c3ccccc3Cl)CC2)cc1OC,nt,-23,nt,nt,nt,-27,nt,nt
C[N+](C)(C)CCCNC(=O)c1ccc(/C=N/O)nc1,-1,0,-5,41*,15,7,72*,1
O=C(C1CCC1)N1CCN(S(=O)(=O)c2ccc(F)cc2)CC1,7,3,-13,46*,17,0,-1,nt
Cc1ccc(NC(=O)c2cc(=O)[nH]c3ccc(S(=O)(=O)N4CCOCC4)cc23)cc1,3,1,10,-3,-7,8,nt,nt
CC[n+]1c(/C=C/N(C)c2ccccc2)n(-c2ccccc2)c2ccc(-c3nc4ccccc4s3)cc21,nt,nt,75*,61*,5,nt,48*,nt
CCCCCCCCN1C(=O)[C@@H](CC(=O)NCc2ccc(OC)c(OC)c2)C[C@@]2(C(=O)OC)C1=C[C@H](C(C)C)O[C@@H]2C1CC1,nt,-6,nt,nt,nt,5,nt,nt
Cc1ccc(CN2C(=O)N/C(=C\c3ccc(-c4ccc(C(=O)O)cc4C)o3)C2=O)cc1,nt,4,0,53*,21,-6,32*,-1
COc1ccc(OC)c(CN2C(=O)CSCCC2(C)c2nnnn2C2CCCC2)c1 (configuration not stated),nt,-4,nt,nt,nt,0,nt,nt
CCCCN1C[C@@H](COCc2ccccc2)Oc2cccc(F)c2S1(=O)=O,nt,-1,nt,nt,nt,-3,nt,nt
Cc1cc(C)cc(C(=O)OCCN(C)C2CN(Cc3cn(Cc4cccc(F)c4)nn3)S(=O)(=O)C2)c1 (configuration not stated),nt,-5,nt,nt,nt,-5,nt,nt
CC(=O)NCCn1c(SCC(=O)NC2CCCCC2)nc2ccccc2c1=O,0,-1,-20,0,-9,2,nt,nt
CCOC(=O)CSc1nc2c(c(=O)[nH]c(=O)n2C)n1CCc1ccccc1,0,-4,27,-2,-2,-1,nt,nt
COc1cc2oc(-c3ccc(O)cc3)cc(=O)c2c(O)c1OC,-5,0,1,-3,-9,-3,nt,nt
O=C(NC1CCCC1)C(c1ccccn1)N(C(=O)c1csnn1)c1ccc(F)cc1 (configuration not stated),2,1,-8,72*,-6,0,-6,-3
CCN(CC)S(=O)(=O)c1ccc(OC)c(NC(=O)Cc2cccs2)c1,0,-3,9,43*,16,3,25,nt
N#CC1(NC(=O)COc2ccccc2[N+](=O)[O-])CCCCC1,-3,2,0,48*,3,-9,22,nt
NC1=NC(=O)/C(=C/c2ccc(Br)cc2)S1,-7,8,7,0,-1,-7,nt,nt
NC(=O)C[n+]1cccc2ccccc21,3,0,-3,43*,3,1,59*,1
c1ccc(Cc2nnc3sc(-c4cccs4)nn23)cc1,-18,-8,35,3,20,0,nt,nt
SMILES,Neddylation inh,GC-A act,PfGluPho inh,APOBEC3A inh,APOBEC3G inh,NPR2 activator,APOBEC3A confirm,UDG A3A counter
COC(=O)[C@]12C[C@H](CC(=O)N3CCN(C(=O)c4ccco4)CC3)C(=O)N(Cc3ccccc3)C1=C[C@H](C1CCCC1)O[C@@H]2C,nt,-5,nt,nt,nt,-3,nt,nt
O=C(Cn1c2[n+](c3ccc(C(F)(F)F)cc31)CCCCC2)Nc1ccc(Br)cc1,4,nt,-11,47*,13,nt,14*,-3
Nc1[nH]c(C(=O)c2ccccc2)c(-c2ccccc2)c1C(=O)NCCc1c[nH]c2ccccc12,nt,-6,nt,nt,nt,1,nt,nt
CCOC(=O)c1c(NC(=O)Cn2nc(C(F)(F)F)cc2C)sc(C)c1C,-4,-13,4,45*,-6,-8,1,4
Cc1cccc(C(=O)Nc2nc3ncccn3c2-c2ccc(F)c(F)c2)c1,nt,0,nt,nt,nt,0,nt,nt
COC(=O)c1ccc2ccn(CC(=O)NC(C)C)c2c1,nt,4,-2,74*,13,4,70*,-2
Cc1ccc(-c2cc(C(F)(F)F)n3nc(C(=O)NCCCn4ccnc4)cc3n2)cc1C,44*,18,-1,2,-7,15,nt,nt
N#Cc1ccc(Oc2c(Cl)cncc2Cl)cc1,2,1,0,-4,-9,5,nt,nt
O=C(Cc1ccccc1Cl)NCCN1C(=O)C2C3C=CC(C3)C2C1=O (configuration not stated),nt,-3,nt,nt,nt,1,nt,nt
C[C@@H]1COc2cc(N3CCCCC3)ccc2S(=O)(=O)N1,nt,7,nt,nt,nt,1,nt,nt
CC[C@@]1(O)C(=O)OCc2c1cc1n(c2=O)Cc2cc3c(N)cccc3nc2-1,-18,-6,30,12,22,-2,nt,nt
COC(=O)CCCCCCCCCC[N+]1(C)CCCCC1,-7,-1,-7,44*,22,-3,85*,2
COc1cc2c(c(OC)c1OC)C1(CCCCC1)CC2NCC=C(C)C (configuration not stated),nt,-26,nt,nt,nt,-25,nt,nt
O=S1(=O)c2ccc(Br)cc2OCCC2CCCCN21 (configuration not stated),nt,1,nt,nt,nt,1,nt,nt
CCN(CC)CCNC(=O)c1ccc(NC(=O)C2CCN(c3ncnc4sc(C)c(C)c34)CC2)cc1,-39,-1,-5,44*,16,-2,57*,nt
CCCCCCCn1c2c(c(=N)c3ccccc31)CCC2,12,11,18,74*,21,1,78*,-2
CC(=O)Nc1ccc(NC(=O)C(C)OC(=O)c2cccc(S(=O)(=O)N3CCCC3)c2)cc1 (configuration not stated),10,3,-7,42*,16,2,6,nt
COc1ccc(CC(=O)NNC(=O)c2ccccn2)cc1,-1,1,-1,46*,2,0,-1,nt
